This is an account of results in PubChem BioAssay (NCATS).

“And” between values parts separate entries of the source, which are not always exact repeats. Equal values may be shown once. Inconclusive results are not listed. A call without a number means that no potency is given here. The source made the active and inactive calls. Unless noted, calls come from the whole dose curve; as a rule, active = well fitted inhibition curve with a large enough effect in the repeat runs; inconclusive = weak or mixed curves; inactive = flat fitted curve, though single readings scatter.
Potency is the fitted concentration of half-maximal effect.

Cytochrome P450 2D6 (Homo sapiens), sequence (P10635 whole entry, looked up): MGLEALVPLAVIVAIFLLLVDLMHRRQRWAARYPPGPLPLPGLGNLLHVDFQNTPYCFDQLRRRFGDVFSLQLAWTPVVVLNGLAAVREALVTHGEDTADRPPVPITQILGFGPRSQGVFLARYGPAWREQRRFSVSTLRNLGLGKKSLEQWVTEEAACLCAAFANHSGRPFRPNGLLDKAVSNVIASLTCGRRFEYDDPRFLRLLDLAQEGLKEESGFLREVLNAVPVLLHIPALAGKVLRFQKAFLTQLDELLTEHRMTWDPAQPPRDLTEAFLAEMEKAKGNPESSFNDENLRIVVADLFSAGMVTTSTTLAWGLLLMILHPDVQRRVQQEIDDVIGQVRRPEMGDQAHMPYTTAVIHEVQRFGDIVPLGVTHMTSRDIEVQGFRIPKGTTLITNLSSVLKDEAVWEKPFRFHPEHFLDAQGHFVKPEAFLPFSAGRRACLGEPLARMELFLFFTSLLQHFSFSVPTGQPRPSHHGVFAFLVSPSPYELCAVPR

System in the first test: not listed separately
The test is described as follows: A High-Content qHTS Against Drug Library for the Identification of Small Molecules that Inhibit DYT1 Early Onset Primary Dystonia-Associated Cell Pathology (AID 1645839; calls by dose curve). Conditions: HEK293 Flp-In EGFP-delE TorsinA, punctate imaging, 48 h; series mostly up to 46.1 µM. The gist of the method: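 High-content imaging quantified EGFP-TorsinA mislocalization in HEK293-derived cells inducibly expressing DYT1 mutant torsinA, after 48 h exposure to compound given together with tetracycline induction. Cell count served as a toxicity channel alongside %pathology.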
Regarding `NC1CCN(c2nc3c(cc2F)c(=O)c(C(=O)O)cn3-c2ccc(F)cc2F)C1` (configuration not stated), the Potency entry was “inactive”.

Consider `CCCN(CCC)S(=O)(=O)c1ccc(C(=O)O)cc1`, for which the Potency entry was “inactive”.

`CCCCN1C[C@H](O)[C@@H](O)[C@H](O)[C@H]1CO`: the Potency result is “inactive”.

For `C[N+]1(CC2COC(c3ccccc3)(C3CCCCC3)O2)CCCCC1` (configuration not stated), the Potency result was “inactive”.

Consider `CC(C)CCCC(C)N` (configuration not stated), for which the Potency result was “inactive”.

As to `CCCCCCCCCCCCCCCC(=O)O`, the Potency entry is “inactive”.

For the compound `CC(=O)Nc1ncc([N+](=O)[O-])s1`, the Potency result is “inactive”.

Regarding `C=C[C@H]1CN2CC[C@H]1C[C@H]2[C@H](O)c1ccnc2ccc(OC)cc12`, the Potency result is “inactive”.

For the compound `Oc1ccccc1C=NCc1ccccc1`, the Potency result is “inactive”.

In the case of `CCNC(=O)/C=C/c1cccc(Br)c1`, the Potency entry is “inactive”.

With `Cc1cc(NS(=O)(=O)c2ccc(N)cc2)nc(C)n1`, the Potency entry was “inactive”.

Regarding `CN1CCN(CCC(=O)N2c3ccccc3Sc3ccc(C(F)(F)F)cc32)CC1`, the Potency is 3.16 µM (active).

In the case of `CN1CCN(c2cc3c(cc2F)c(=O)c(C(=O)O)cn3-c2ccc(F)cc2)CC1`, the Potency result is “inactive”.

Consider `CCCCN=C(N)N=C(N)N`, for which the Potency result was “inactive”.

`C[C@H]1[C@H]2CC[C@H]3[C@@H]4CC=C5C[C@@H](N(C)C)CC[C@]5(C)[C@H]4CC[C@]23CN1C`: the Potency entry was “inactive”.

For the compound `CC(=O)OCC1=C(C(=O)O)N2C(=O)[C@@H](NC(=O)CSc3ccncc3)[C@H]2SC1`, the Potency entry is “inactive”.

As for `Cc1nc(-c2ccc(Cl)cc2)oc1COC(C)(C)C(=O)O`, the Potency entry is “inactive”.

As to `OC[C@H]1O[C@@H]2O[C@H]3[C@H](O)[C@@H](O)[C@@H](O[C@H]4[C@H](O)[C@@H](O)[C@@H](O[C@H]5[C@H](O)[C@@H](O)[C@@H](O[C@H]6[C@H](O)[C@@H](O)[C@@H](O[C@H]7[C@H](O)[C@@H](O)[C@@H](O[C@H]8[C@H](O)[C@@H](O)[C@@H](O[C@H]1[C@H](O)[C@H]2O)O[C@@H]8CO)O[C@@H]7CO)O[C@@H]6CO)O[C@@H]5CO)O[C@@H]4CO)O[C@@H]3CO`, the Potency result is “inactive”.

`CCC(Cc1c(I)cc(I)c(N)c1I)C(=O)O` (configuration not stated): the Potency entry was “inactive”.

`CC(=O)O[C@H]1C[C@@H]2CC[C@@H]3[C@H](CC[C@@]4(C)[C@H]3C[C@H]([N+]3(C)CCCCC3)[C@@H]4OC(C)=O)[C@@]2(C)C[C@@H]1N1CCCCC1`: the Potency entry is “inactive”.

`CN(C)CCOC(=O)C(c1ccccc1)C1(O)CCCC1` (configuration not stated): the Potency entry was “inactive”.

Consider `CCNC(=O)NCc1cccc(Cl)c1`, for which the Potency result is “inactive”.

On to `CCN(CC)CCOC(=O)C1(c2ccccc2)CCCC1`, for which the Potency entry was “inactive”.

As for `OC[C@H]1O[C@@H](Oc2ccc(O)cc2)[C@H](O)[C@@H](O)[C@@H]1O`, the Potency entry was “inactive”.

With `Cc1cccc(C)c1NC(=O)CN1CCCC1`, the Potency result was “inactive”.

On to `C=C1c2cccc(O)c2C(O)=C2C(=O)[C@]3(O)C(O)=C(C(N)=O)C(=O)[C@@H](N(C)C)[C@@H]3[C@@H](O)[C@H]12`, for which the Potency entry was “inactive”.

A further test concerns the target Cytochrome P450 2D6 (Homo sapiens) (UniProt P10635). In words: Cytochrome P450 family 2 subfamily D member 6 (CYP2D6) small molecule antagonists: luciferase biochemical (cell-free) qHTS assay (AID 1645840). Note: nearly all actives have a fitted effect of over 55% in size. Conditions: P450-Glo CYP2D6 enzyme, luciferin luminescence, 1 h; series mostly up to 57.4 µM. The gist of the method: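 P450-Glo CYP2D6 system: proluciferin substrate converted by enzyme to luciferin, read by luminescence proportional to activity. Enzyme-substrate mix with compound 10 min at room temperature, then NADPH regeneration 1 h before detection reagent.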
In the case of `NC1CCN(c2nc3c(cc2F)c(=O)c(C(=O)O)cn3-c2ccc(F)cc2F)C1` (configuration not stated), the Potency entry is “inactive”.

For `Oc1c(Cl)cc(Cl)c(Cl)c1Cc1c(O)c(Cl)cc(Cl)c1Cl`, the Potency is 13.8 µM (active).

With `CCCN(CCC)S(=O)(=O)c1ccc(C(=O)O)cc1`, the Potency entry was “inactive”.

Take `CCCCN1C[C@H](O)[C@@H](O)[C@H](O)[C@H]1CO`: the Potency result is “inactive”.

On to `C[N+]1(CC2COC(c3ccccc3)(C3CCCCC3)O2)CCCCC1` (configuration not stated), for which the Potency is 1.55 µM (active).

For `CC(C)CCCC(C)N` (configuration not stated), the Potency result is “inactive”.

Turning to `CCCCCCCCCCCCCCCC(=O)O`, the Potency entry is “inactive”.

Consider `O=C(O)C(Cc1cc(I)c(O)c(I)c1)c1ccccc1` (configuration not stated), for which the Potency result was “inactive”.

As to `CCNC(=O)/C=C/c1cccc(Br)c1`, the Potency result is “inactive”.

Turning to `Oc1ccc(Cl)cc1Cc1cc(Cl)ccc1O`, the Potency is 27.5 µM (active).

As to `Cc1cc(NS(=O)(=O)c2ccc(N)cc2)nc(C)n1`, the Potency result is “inactive”.

`CN1CCN(CCC(=O)N2c3ccccc3Sc3ccc(C(F)(F)F)cc32)CC1`: the Potency was 0.0347 µM (active).

For the compound `CN1CCN(c2cc3c(cc2F)c(=O)c(C(=O)O)cn3-c2ccc(F)cc2)CC1`, the Potency result is “inactive”.

In the case of `C[C@H]1[C@H]2CC[C@H]3[C@@H]4CC=C5C[C@@H](N(C)C)CC[C@]5(C)[C@H]4CC[C@]23CN1C`, the Potency entry is “inactive”.

For the compound `CC(=O)OCC1=C(C(=O)O)N2C(=O)[C@@H](NC(=O)CSc3ccncc3)[C@H]2SC1`, the Potency was 13.8 µM (active).

Take `Cc1nc(-c2ccc(Cl)cc2)oc1COC(C)(C)C(=O)O`: the Potency result was “inactive”.

For the compound `OC[C@H]1O[C@@H]2O[C@H]3[C@H](O)[C@@H](O)[C@@H](O[C@H]4[C@H](O)[C@@H](O)[C@@H](O[C@H]5[C@H](O)[C@@H](O)[C@@H](O[C@H]6[C@H](O)[C@@H](O)[C@@H](O[C@H]7[C@H](O)[C@@H](O)[C@@H](O[C@H]8[C@H](O)[C@@H](O)[C@@H](O[C@H]1[C@H](O)[C@H]2O)O[C@@H]8CO)O[C@@H]7CO)O[C@@H]6CO)O[C@@H]5CO)O[C@@H]4CO)O[C@@H]3CO`, the Potency entry is “inactive”.

On to `CCC(Cc1c(I)cc(I)c(N)c1I)C(=O)O` (configuration not stated), for which the Potency is 15.5 µM (active).

Turning to `O=C1[C@H](CC[C@H](O)c2ccc(F)cc2)[C@@H](c2ccc(O)cc2)N1c1ccc(F)cc1`, the Potency is 15.5 µM (active) and 9.52 µM (active).

As for `CCNC(=O)NCc1cccc(Cl)c1`, the Potency entry was “inactive”.

For the compound `CCN(CC)CCOC(=O)C1(c2ccccc2)CCCC1`, the Potency was 2.19 µM (active).

Take `C#C[C@]1(OC(C)=O)CC[C@H]2[C@@H]3CCC4=C/C(=N/O)CC[C@@H]4[C@H]3CC[C@@]21CC`: the Potency was 2.68 µM (active).

Consider `OC[C@H]1O[C@@H](Oc2ccc(O)cc2)[C@H](O)[C@@H](O)[C@@H]1O`, for which the Potency entry is “inactive”.

For the compound `Cc1cccc(C)c1NC(=O)CN1CCCC1`, the Potency is 12.3 µM (active).

Turning to `O=C(N/N=C/c1ccc([N+](=O)[O-])o1)c1ccc(O)cc1`, the Potency is 3.89 µM (active).

Turning to `CCOC(=O)C(C#N)=C(c1ccccc1)c1ccccc1`, the Potency result was “inactive”.
